This passage reports outcome and AC50 results from PubChem BioAssay (EPA / NIEHS).

Some compounds were tested as several samples or in several runs, with calls that do not always agree. The source made the active and inactive calls. How the source made its calls: active means hit-call score of the fitted dose curve at least 0.9, where 1 is the maximum; inactive means score below 0.9.

The assay is described as follows: ATG_DR4_LXR_CIS: Attagene CIS-FACTORIAL HepG2 Assay for human Liver X Receptor (LXR), DR4 submotif (AID 2282929). Particulars: HepG2 Attagene DR4 cis-reporter, mRNA transcription; actives raise or lower the signal. Summed up: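 Fluorescence intensity of labelled reporter cDNA fragments, separated by capillary electrophoresis, gives the signal. HepG2 cells bearing cis-regulated reporter constructs were treated 24 h; activity fitted bidirectionally relative to DMSO negative control.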
For `NC(=O)C(F)(F)C(F)(F)C(F)(F)C(F)(F)F`, the result was inactive.

Consider `FC(F)(F)C(F)(F)C(F)(F)C(F)(F)C(F)(F)CCI`, for which the outcome was inactive.

Turning to `CCN(CC)c1ccc2c(C)cc(=O)oc2c1`, the outcome was inactive.

Usually AC50 stands for the concentration at which the activity in the assay is half-maximal. As to `CCCCCCCCCCCCCCCC[N+](C)(C)Cc1ccccc1`, the AC50 is 24.9 µM (active). Take `Nc1ccc([N+](=O)[O-])cc1O`: the call was inactive. With `FC(F)(F)C(F)(F)C(F)(F)C(F)(F)C(F)(F)C(F)(F)C(F)(F)C(F)(F)CCS`, the compound was classed as inactive. For `OC[C@@H](O)[C@@H](O)[C@H](O)[C@@H](O)CO`, the compound was called inactive. Turning to `C(=C(c1ccccc1)c1ccccc1)c1ccccc1`, the half-maximal activity concentration (AC50) was 59 µM (active). As for `C=CC/C=C/C/C=C/C/C=C/C`, the result was inactive.

With `OCCCC(F)(F)C(F)(F)C(F)(F)C(F)(F)C(F)(F)C(F)(F)C(F)(F)F`, the half-maximal activity concentration (AC50) is 35.6 µM (active) and the outcome was inactive. With `c1ccc(-c2ccccc2-c2ccccc2)cc1`, the AC50 was 27.7 µM (active).
